# Data as given in PubChem BioAssay.
# Assay: small-molecule microarray binders of probe aDKK1, primary screen, biochemical, biotinylated probe, 635/667 nm fluorescence (AID 1099);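 note: score merges 667nm spot fluorescence with signal to noise across triplicate slides; reference of the scale not given here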
# Conditions: higher = more signal
row,Structure (SMILES),composite z-score
1,COc1cc(NN2C(C(O)c3ccc(I)cc3)C=CC3C(=O)N(C)C(=O)C32)cc(OC)c1OC (stereo unspecified),0.986
2,CC(C)N1C(=O)c2ccccc2[C@](C)(C(=O)O)[C@@H]1c1ccc(CO)cc1,0.326
3,NC(=O)NCC#Cc1ccc2c(c1)[C@]1(C(=O)N2)[C@H](c2ccc(O)cc2)N2[C@H](c3ccccc3)[C@H](c3ccccc3)OC(=O)[C@H]2[C@@H]1C(N)=O,0.431
4,CCCCC(CC)C(O)C1C=CC2C(=O)NC(=O)C2N1Nc1ccccn1 (stereo unspecified),0.189
5,COC(=O)[C@@]1(Cc2ccccc2)[C@H]2c3cc(C(=O)N4CCCC4)n(Cc4ccc(OC(F)(F)F)cc4)c3C[C@H]2CN1C(=O)c1ccccc1,1.34
6,C=C(COC)C(=O)CC[C@H](OC(=O)c1ccccc1-c1ccccc1C(=O)O)c1ccc(OCCO)cc1,-0.203

# Assay: small-molecule microarray binders of probe aCHRDL2, primary screen, biochemical, biotinylated probe, 635/667 nm fluorescence (AID 1100)
# Conditions: higher = more signal
row,Structure (SMILES),composite z-score
1,C=C[C@@H](O)[C@H]1CC(c2ccccc2)=NO1,0.0537
2,COC(=O)[C@]1(Cc2ccccc2CN=[N+]=[N-])N=C(c2ccc(OCCCO)cc2)O[C@@H]1c1ccccc1CN=[N+]=[N-],0.835
3,O=C1C2C=CC(C(O)c3cccc4ccccc34)N(Nc3ccccc3)C2C(=O)N1c1ccccc1 (stereo unspecified),0.945
4,O=C(O)[C@@]1(Cc2ccccc2)COC(c2ccc(OCCCO)cc2)=N1,0.988
5,O=C1c2ccccc2[C@](Cc2ccccc2I)(C(=O)NC2CC2)[C@H](c2ccc(CO)cc2)N1Cc1ccccc1Cl,0.995
6,O=C(NCc1ccccc1)[C@]1(Cc2ccccc2)N=C(c2ccc(OCCCO)cc2)O[C@@H]1c1ccccc1,0.75
7,COCCCNC(=O)[C@@H]1c2ccccc2C(=O)N(Cc2cc(F)cc(C(F)(F)F)c2)[C@H]1c1ccc(CO)cc1,0.998
8,COC(=O)[C@@]1(Cc2ccc(OC)cc2)[C@H]2c3cc(C(=O)N4CCCC4)n(CCF)c3C[C@H]2CN1C(=O)c1ccccc1,1.56
9,Cc1ccc(C(C)CC(O)C2C=CC3C(=O)N(Cc4ccccc4)C(=O)C3N2n2cnnc2)o1 (stereo unspecified),1.03
10,CN1C(=O)C2C=CC(C(O)c3cccc4ccccc34)N(NC(=O)OC(C)(C)C)C2C1=O (stereo unspecified),1.43
11,O=C1N(Cc2ccccc2)c2ccccc2[C@H]2OC(c3ccc(OCCCO)cc3)=N[C@@]12CCS(=O)(=O)c1ccccc1,0.584
12,COC(=O)[C@@]1(Cc2ccccc2)[C@H]2c3cc(C(=O)N4CCCC4)n(Cc4ccccc4)c3C[C@H]2CN1C(=O)c1ccccc1,0.94
13,CCOC(=O)C[C@H]1[C@H](OC(=O)c2ccccc2-c2ccccc2)[C@@H](NC(=O)c2ccccc2)c2cc(OCCCO)ccc2N1C(=O)Cc1ccc(OC)cc1,0.0247
14,COc1ccccc1CN1C(=O)c2ccccc2[C@@H](C(=O)NCC(C)C)[C@@H]1c1ccc(CO)cc1,0.705
15,COC(=O)C(CC#Cc1ccc2c(c1)[C@]1(C(=O)N2)[C@H](c2ccc(O)cc2)N2[C@H](c3ccccc3)[C@H](c3ccccc3)OC(=O)[C@H]2[C@@H]1C(N)=O)C(=O)OC,0.613
16,CCCC[C@@H](O)C1=C(COc2ccccc2)Cn2c(=O)n(-c3ccccc3)c(=O)n2[C@H]1CO,-0.444
17,NC(=O)[C@H]1[C@@H]2C(=O)O[C@@H](c3ccccc3)[C@@H](c3ccccc3)N2[C@@H](c2ccc(O)cc2)[C@]12C(=O)Nc1ccc(C#CC3(O)CCCCCC3)cc12,0.0715
18,CCCN1C(=O)[C@@]2(Cc3ccccc3)N=C(c3ccc(OCCCO)cc3)O[C@H]2c2ccccc21,0.707

row,Structure (SMILES),composite z-score
1,COC(=O)[C@@]1(Cc2ccc(OC)cc2)[C@H]2c3cc(C(=O)N4CCCC4)n(CCc4ccc(O)c(OC)c4)c3C[C@H]2CN1C(=O)c1ccccc1,1.09
2,COCCOC(=O)N1C(=O)[C@@]2(c3cc(C#Cc4ccc(OC)cc4)ccc31)[C@H](C(=O)N1CCc3cc(OC)c(OC)cc3C1)[C@H]1C(=O)O[C@H](c3ccccc3)[C@H](c3ccccc3)N1[C@@H]2c1ccc(OCCO)cc1,-0.0585
3,C[N+](C)(C)CCCCCCNC(=O)[C@@H]1C[C@@H]2C(=O)NCC(=O)N2[C@@H]1c1ccc(O)cc1,0.135
4,COCCCNC(=O)[C@]1(CCS(=O)(=O)c2ccccc2)N=C(c2ccc(OCCCO)cc2)O[C@@H]1c1ccccc1,0.937
5,C[C@@]1([C@@H](NC(=O)c2cccs2)c2ccc(-c3ccccc3)cc2)C[C@H]1C1CCCCC1,0.126
6,COc1cccc(C[C@H]2C[C@@H](CO[Si](C(C)C)(C(C)C)C(C)C)N3C(=O)[C@]4(C(C)=O)O[C@]23[C@H]2C(=O)N(C)C(=O)[C@H]24)c1,-0.463
7,[N-]=[N+]=Nc1ccccc1[C@@H]1OC(c2ccc(OCCCO)cc2)=N[C@]1(CCS(=O)(=O)c1ccccc1)C(=O)NCc1ccccc1,1.28
8,C=CC[C@@]1(C(=O)NCCN2CCOCC2)N=C(c2ccc(OCCCO)cc2)O[C@@H]1c1ccccc1,0.853
9,COC(=O)C(CC#Cc1ccc2c(c1)[C@]1(C(=O)N2)[C@H](c2ccc(OCCO)cc2)N2[C@H](c3ccccc3)[C@H](c3ccccc3)OC(=O)[C@H]2[C@@H]1C(=O)O)C(=O)OC,0.931
10,COC(=O)c1ccc(OC)c(/C=C\CC(CCc2ccccc2)OC(C)=O)c1 (stereo unspecified),-0.101
11,COCC1=C([C@H](O)CCc2ccccc2)[C@H](CO)[C@@H]2C(=O)N(C)C(=O)[C@@H]2C1,-0.578
12,COc1cc(NN2C(C(O)c3ccc(I)cc3)C=CC3C(=O)N(C)C(=O)C32)cc(OC)c1OC (stereo unspecified),1.02
13,CC(C)N1C(=O)c2ccccc2[C@](C)(C(=O)O)[C@@H]1c1ccc(CO)cc1,0.855
14,NC(=O)NCC#Cc1ccc2c(c1)[C@]1(C(=O)N2)[C@H](c2ccc(O)cc2)N2[C@H](c3ccccc3)[C@H](c3ccccc3)OC(=O)[C@H]2[C@@H]1C(N)=O,0.55
15,CCCCC(CC)C(O)C1C=CC2C(=O)NC(=O)C2N1Nc1ccccn1 (stereo unspecified),0.471
16,COC(=O)[C@@]1(Cc2ccccc2)[C@H]2c3cc(C(=O)N4CCCC4)n(Cc4ccc(OC(F)(F)F)cc4)c3C[C@H]2CN1C(=O)c1ccccc1,1.4
17,C=C(COC)C(=O)CC[C@H](OC(=O)c1ccccc1-c1ccccc1C(=O)O)c1ccc(OCCO)cc1,0.0518
